Assay outcomes deposited in PubChem BioAssay by National Center for Advancing Translational Sciences (NCATS).
Most compounds without a hit are left out; they make up all but 21% or so of the library.
Giardia FBPA inh – qHTS Assay for Inhibitors of Fructose-1,6-bisphosphate Aldolase from Giardia Lamblia | purified Giardia FBPA | Potency, µM (highest dose often 59.6 µM), hits mostly inhibitors | actives 0.71% (n = 290,000) | A8B2U2; also: nearly all actives have a fitted effect of over 55% in size
Target sequence (A8B2U2 whole entry, looked up): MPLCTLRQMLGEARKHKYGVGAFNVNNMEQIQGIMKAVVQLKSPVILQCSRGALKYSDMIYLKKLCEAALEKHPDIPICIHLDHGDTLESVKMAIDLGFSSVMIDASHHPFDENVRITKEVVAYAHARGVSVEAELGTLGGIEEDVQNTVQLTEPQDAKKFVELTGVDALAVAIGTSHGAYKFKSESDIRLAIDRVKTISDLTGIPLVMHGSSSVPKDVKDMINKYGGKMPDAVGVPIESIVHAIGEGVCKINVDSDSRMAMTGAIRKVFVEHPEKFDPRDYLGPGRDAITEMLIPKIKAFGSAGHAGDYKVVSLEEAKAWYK
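40 nM FBPA preincubated 10 min at RT with compound (up to 57.5 uM final), then substrate plus GAPDH/TPI/NAD/arsenate coupling and diaphorase/resazurin added. Fluorescence read after 20 min at RT, 525/598 nm.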
CHX counter – Cycloheximide Counterscreen for Small Molecule Inhibitors of Shiga Toxin. cell reporter, cycloheximide protein synthesis inhibition counterscreen. actives 12% (n = 300,000). max response, %. AID 2314, 2010; in the data active = max response mostly above about 13%, no sharp cut-off; inactive = mostly below about 14%; also: read at 38.3 µM for the half of the compounds with a filed dose
Pf growth 48h – Primary qHTS for delayed death inhibitors of the malarial parasite plastid, 48 hour incubation; P. falciparum luciferase growth in erythrocytes, 48 h; Potency, µM (top dose mostly 28.7 µM), most hits filed as inhibitors; actives 5.9% (n = 310,000); AID 504832, 2011
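Erythrocytes infected with P. falciparum carrying an integrated firefly luciferase reporter (2% hematocrit, 0.1% parasitemia final) were exposed to compounds in RPMI 1640 with 0.5% Albumax at 37 C, 5% CO2. Growth inhibition was scored as reduced luminescence.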
NS1 inh – qHTS Assay for Inhibitors of Influenza NS1 Protein Function. actives 0.4% (n = 270,000). Potency, µM (titrated, usually from 46.1 µM). AID 2326, 2010; calls by dose curve; also: actives are rising curves; nearly all actives have a fitted effect of over 50% in size
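A cell-based growth assay was used: compounds that relieve NS1-induced slow growth of budding yeast raise OD600. Assay medium was yeast nitrogen base with ammonium sulphate and -URA supplement, pH 6.0, with 2% galactose.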
Pf growth 96h – Primary qHTS for delayed death inhibitors of the malarial parasite plastid, 96 hour incubation | actives 6.9% (n = 320,000) | P. falciparum luciferase reporter growth, 96 h | AID 504834, 2011 | Potency, µM (series often up to 28.7 µM), most hits filed as inhibitors
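P. falciparum expressing integrated firefly luciferase grown in erythrocytes (2% hematocrit, 0.05% parasitemia final) with compounds for 96 hours at 37 C, 5% CO2. Growth inhibition read as loss of luminescence after adding luciferase detection reagent.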
Shiga toxin inh – A qHTS for Small Molecule Inhibitors of Shiga Toxin | Vero cells, Shiga toxin protein synthesis inhibition reporter | AID 2315, 2010 | actives 9.2% (n = 290,000) | inhibition, % at 38.7 µM; in the data active = inhibition mostly above about 28%, no sharp cut-off; inactive = mostly below about 43%
Numbers stand for hits; – = inactive; ? = inconclusive; · = not tested or not shown. Unless noted, calls follow the shape of the dose curve; as a rule, active = well fitted curve in the direction sought with a large enough effect; inconclusive = small, poorly fitted or top-dose-only effect, or another doubt; inactive = no such curve, though single readings can be large; an effect the other way counts as inactive or inconclusive.

SMILES | Giardia FBPA inh | CHX counter | Pf growth 48h | NS1 inh | Pf growth 96h | Shiga toxin inh
C=CCc1ccc(OCCCN2CCCC(C)C2)c(OC)c1 (stereo not drawn) | – | 21.6 | · | – | – | –
Cc1ccsc1/C=N/Nc1nc2ccccc2s1 | – | 70 | – | ? | ? | 146
C/C=C1\COC(C(=O)NCCOCCO)(C(F)(F)F)C=C1C=C1CCCCC1 (stereo not drawn) | – | – | · | · | · | –
Cc1cccc(S(=O)(=O)Nc2ccc(-c3nc4ccc(C)cc4s3)cc2)c1 | – | 82.5 | – | – | – | 73.7
CC(=O)Nc1ccc(NC(=O)c2cccc(S(=O)(=O)N(C)C3CCCCC3)c2)cc1 | · | · | 7.4µM | · | ? | ·
COC(=O)C(C(=O)OC)C(CC(=O)c1ccc(C)cc1)c1cc(OC)c(OC)c(OC)c1 (stereo not drawn) | – | – | – | – | ? | –
CC1(C)CC(=O)c2sc(NS(=O)(=O)Cc3ccccc3)nc2C1 | – | 27 | – | – | – | 41
CC(C)(C)OC(=O)N1CCCN(C(=O)Nc2ccc(C(F)(F)F)cc2)CC1 | – | – | ? | – | ? | –
CCOC(=O)C1CCCN(CCC(=O)Nc2cccc(C)c2)C1 (stereo not drawn) | – | 49 | – | – | – | 82
CCCNC(=O)OCc1cccnc1Sc1ccc(C)cc1 | – | 31.1 | – | · | – | 97.7
CCOC(=O)C(=O)Nc1cccc(C(=O)OCC)c1 | – | – | ? | – | – | –
NS(=O)(=O)c1ccc(NC(=O)CSc2ccccc2)cc1 | – | 20 | – | · | – | –
COc1ccc(NC(=O)CN(C)C(=O)c2ccc(S(=O)(=O)Nc3ccccc3F)cc2)cc1 | · | · | – | · | – | ·
